Data taken from PubChem BioAssay AID1347076 (National Center for Advancing Translational Sciences (NCATS), 2019).
Out of some 400,000 compounds screened, about 13,000 (3.2%) were called active. Inconclusive results (about 18%) are left out. Many of the other results were omitted from the sample, so actives are more common in it than they were. Values without a mark were called inactive. Calls come from the whole dose curve; as a rule, active = well fitted cell-killing curve with a large enough effect; inconclusive = small, poorly fitted or top-dose-only effect, or effect the other way; inactive = flat fitted curve, though single readings scatter.

Test: qHTS assay for MDR1-selective chemotherapeutics: Primary screen using the drug-selected MDR subline cells KB-V1; note: nearly all actives have a fitted effect of over 60% in size
Details: KB-V1 MDR cells viability, CellTiter-Glo, 72 h; series mostly up to 46.1 µM; activity change, negative = cytotoxicity: at the top concentration
Procedure, shortened: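 Potencies derive from concentration-effect curves fitted to normalized luminescence (CellTiter-Glo) of KB-V1 cells treated for 72 h at 37 degrees C in phenol-red-free DMEM containing 10% FBS.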
% is set by controls: 0 for no effect and ±100 for the full control effect; potency is the fitted concentration of half-maximal effect.

Row | Structure (SMILES) | activity change, negative = cytotoxicity [%] | Potency
1 | S=C(NCC1COc2ccccc2O1)Nc1ccc(Br)cc1 (stereo unspecified) |  | 23.1 µM (active)
2 | Fc1ccc2[nH]c3c(N4CCN(Cc5ccc6c(c5)OCO6)CC4)ncnc3c2c1 |  | 9.2 µM (active)
3 | C=CCc1ccc(OCCOc2cccc(/C=N/n3cnnc3)c2)c(OC)c1 | -18.5 | 
4 | Cc1ccc(NC(=O)c2oc3ccccc3c2C)c([N+](=O)[O-])c1 | -19.5 | 
5 | CCOc1ccc(S(=O)(=O)N(CC(=O)O)c2ccccc2)cc1 | 10.4 | 
6 | O=C(NC1CCCC1)C(c1ccc(Cl)cc1)N(C(=O)c1csnn1)C1CC1 (stereo unspecified) | -1.08 | 
7 | CC(C)CC1C(=O)N(Cc2cn(CC3CCCCC3)nn2)CCS(=O)(=O)N1Cc1ccc(-c2ccc(Cl)cc2)cc1 (stereo unspecified) | -22.9 | 
8 | CC1(C(=O)NS(=O)(=O)c2cccc(F)c2)CCN1C(=O)c1cccc2ccccc12 (stereo unspecified) | 5.37 | 
9 | COc1ccc(OC)c(NC(=O)CSC2=Nc3ccccc3C3=NC(CC(=O)NCCc4ccccc4)C(=O)N23)c1 (stereo unspecified) | 11 | 
10 | COc1ccc2c(c1)C=C(C(=O)NCc1cc(Br)ccc1OC)CO2 | 7.07 | 
11 | Cc1ccc(-c2ccc(CN3C(C(C)C)C(=O)N(Cc4cn(CCC5OCCCO5)nn4)CCS3(=O)=O)cc2)cc1 (stereo unspecified) | -14.7 | 
12 | CCc1cccc(NC(=O)c2cnc(N3CCOCC3)c3ccccc23)c1 | -2.64 | 
13 | CCN(c1ncnc2c1cnn2-c1ccc(C)cc1)C1CCCCC1 | 1.03 | 
14 | CCOc1ccccc1Nc1nnc(SCC(=O)NCC2CCCO2)s1 (stereo unspecified) | -9.76 | 
15 | Cc1csc(NCC(=O)c2c[nH]c3ccccc23)n1 | -17.4 | 
16 | COc1cc(OC)c(C(=O)Nc2ccc(N(C)C)cc2)cc1OC | -28.8 | 
17 | CNC(=S)N/N=C/c1ccc(OCc2ccccc2)c(Br)c1 | -3.98 | 
18 | COc1cc(OC)cc(C2=Cc3ccccc3C(CC(=O)c3ccco3)N2c2ccc(-c3cnc(OC)nc3)cc2)c1 (stereo unspecified) | 0 | 
19 | O=C(c1ncn2c1c(=O)[nH]c1ccccc12)N1CCc2ccccc2C1 | 2.78 | 
20 | COc1ccccc1NC(=O)CN(c1ccccc1OC)S(=O)(=O)c1ccccc1 | 0 | 
21 | Cc1ccccc1Nc1nc(N)nc(CSc2ccccc2)n1 | -12.7 | 
22 | Cc1cccc(Nc2nc(-c3ccccc3)cs2)n1 | 3.01 | 
23 | Fc1ccc(-n2c(Cc3ccccc3)nnc2SCc2nc(-c3ccc(Cl)cc3)no2)cc1 |  | 14.6 µM (active)

Row | Structure (SMILES) | activity change, negative = cytotoxicity [%] | Potency
24 | COc1cccc(-c2ccc(SCC(=O)N3CCN(c4ccccc4)CC3)nn2)c1 |  | 14.6 µM (active)
25 | COc1cccc(C(=O)Nc2nnc(S(=O)(=O)N(C)c3ccccc3)s2)c1 | 17.8 | 
26 | CC[C@]1(O)C[C@@H]2CN(CCc3c([nH]c4ccccc34)[C@@](C(=O)OC)(c3cc4c(cc3OC)N(C)[C@H]3[C@@](O)(C(=O)OC)[C@H](OC(C)=O)[C@]5(CC)C=CCN6CC[C@]43[C@@H]65)C2)C1 |  | 5.17 µM (active)
27 | CC[C@@H]1CC2=C(C(=O)OC(C)(C)O2)[C@@H](CC)O1 | 2.71 | 
28 | COC(=O)C[C@@H]1C=C[C@@H](NS(=O)(=O)c2cccc(OC)c2)[C@@H](CO)O1 | -3.47 | 
29 | Cc1c(Cl)cccc1NC(=O)C1CCCN(C(=O)c2cnn(-c3ccccc3)c2-n2cccc2)C1 (stereo unspecified) | 14.6 | 
30 | CCCCC(=O)N(C)c1c(CC)nc2c(OCc3ccc(Cl)cc3Cl)cccn12 |  | 16.4 µM (active)
31 | CC(=O)Nc1ccc(N2CCOCC2)c(C(=O)Nc2cccc(C)c2)c1 | -4.2 | 
32 | CCc1nc2c(OCCOc3ccccc3)cccn2c1N(C)C(=O)c1ccccc1F | -2.19 | 
33 | Cc1ccc(OCc2cc(C(=O)N(C)CCc3ccccc3)no2)cc1C | -18.2 | 
34 | CCc1ccccc1NC(=O)/C(=C/c1ccccc1)c1ccccc1 | -26.7 | 
35 | COc1ccc(-c2csc(-c3c(N)c(C(=O)c4ccc(OC)c(OC)c4)n4ccccc34)n2)cc1 | 10.1 | 
36 | O=C1NC(c2cccc(Cl)c2)Nc2ccccc21 (stereo unspecified) |  | 8.2 µM (active)
37 | CC1(C(=O)NS(=O)(=O)c2cccc(OC(F)F)c2)CCN1C(=O)C1CC1 (stereo unspecified) | -4.92 | 
38 | Cn1c(C(=O)NCCCN2CCN(c3cccc(Cl)c3)CC2)cc2c(=O)n(C)c3ccccc3c21 | 15.4 | 
39 | O=C(CNS(=O)(=O)c1ccccc1)N1CCN(C(=O)c2ccco2)CC1 | 6.15 | 
40 | CC(=O)N1c2ccc(S(=O)(=O)N3CCCC(C(=O)Nc4cccc(Cl)c4)C3)cc2CC1C (stereo unspecified) | -8.22 | 
41 | CCOC(=O)N(C)c1c(CC)nc2c(OCc3ccccc3C(=O)OC)cccn12 | -2.06 | 
42 | NS(=O)(=O)c1ccc(CNC(=O)c2cc(S(=O)(=O)N3CCOCC3)ccc2N2CCCC2)cc1 | 8 | 
43 | CCOc1ccc(Cl)cc1-c1cc(C(=O)NCc2cccs2)[nH]n1 | -10.2 | 
44 | O=C(Nc1cccc(OCC(=O)N2CCOCC2)c1)C1CCCCC1 | 14.1 | 
45 | COc1ccc(OCCCn2c(C)nc3cc(C)c(C)cc32)cc1 | -11.1 | 
46 | O=C(CSc1nc(C2CC2)nc2ccccc12)Nc1ccc2c(c1)OCCO2 |  | 14.6 µM (active)
